# Measured values reported in PubChem BioAssay (NCATS).
# Inconclusive results are not listed. Where a call stands in place of a potency, no number is given. A number with no mark means an inactive call. Active and inactive are the calls of the source. Calls follow the shape of the dose curve; as a rule, active = well fitted cell-killing curve with a large enough effect; inconclusive = small, poorly fitted or top-dose-only effect, or effect the other way; inactive = no such curve, though single readings can be large or run the other way.
# Experiments:
# [1] = Viability qHTS for spleen associated tyrosine kinase inhibitor (SYKi) naive MV4-11 cells (AID 1963823); also: nearly all actives have a fitted effect of over 40% in size
# Method in brief: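 Cells: MV4-11, SYK inhibitor naive, 500 per well. Treatment: library compounds, 72 hr, 37 C, 5% CO2. Read-out: CellTiter-Glo luminescence after 10 min RT.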
# [2] = Viability qHTS for spleen associated tyrosine kinase inhibitor (SYKi) drug resistant MV4-11 cells (AID 1963824); also: nearly all actives have a fitted effect of over 35% in size
# Method in brief: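 SYK-inhibitor-resistant MV4-11 AML cells were seeded at 500 per well onto compound and cultured 72 hours (37 °C, 5% CO2). CellTiter-Glo was then added, and after 10 min at room temperature, luminescence gave viability.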
# Potency is read from the fitted curve at half-maximal effect.
SMILES,Potency [1],Potency [2],viability (% of control) [1],"viability, % of control [2]"
C=C1OC2CC(C(=O)O)C=CC2NC1=O (centres undefined),inactive,2.91 µM (active),,
OC1(CN2CCC(COc3noc4cccc(O[C@@H]5CCOC5)c34)CC2)CCOCC1,inactive,inactive,,
C=C(C(=O)O)[C@H]1C[C@]2(C)C(=O)CC[C@]23O[C@H]1C[C@@H]3C,inactive,inactive,,
CC(C)C1NC(=O)CNC(=O)C2CCCN2C(=O)C(Cc2c[nH]c3ccccc23)NC(=O)CNC(=O)C(Cc2ccc(O)cc2)NC(=O)CNC1=O (centres undefined),inactive,inactive,,
COc1ccccc1-c1cc(Nc2cccc(CS(N)(=O)=O)c2)ncn1,9200 nM (active),8.2 µM (active),,
OCC1OC(Oc2cc(O)c3c(c2)OC(c2ccc(O)cc2)C(O)C3)C(O)C1O (centres undefined),inactive,inactive,,
CC(=O)OC[C@]12[C@H](OC(C)=O)C(=O)[C@@H]3[C@@H](O)[C@@]14O[C@@]3(C)COC(=O)c1cccnc1[C@@H](C)[C@H](C)C(=O)O[C@@H]([C@H](O)[C@@H]2OC(C)=O)[C@]4(C)O,1720 nM (active),3.43 µM (active),,
O=C(OC[C@@]1(O)CO[C@@H](O[C@H]2[C@H](Oc3ccc(O)cc3)O[C@H](CO)[C@@H](O)[C@@H]2O)[C@@H]1O)c1ccc(O)cc1,inactive,inactive,,
CC12CCC(C(OC3OC(COC4OCC(O)(CO)C4O)C(O)C(O)C3O)C1)C(C)(C)O2 (centres undefined),inactive,inactive,,
CCNC(=O)[C@@H]1CCCN1C(=O)[C@H](CCCN=C(N)N)NC(=O)[C@H](CC(C)C)NC(=O)[C@@H](C)NC(=O)[C@H](Cc1ccc(O)cc1)NC(=O)[C@H](CO)NC(=O)[C@H](Cc1c[nH]c2ccccc12)NC(=O)[C@H](Cc1cnc[nH]1)NC(=O)[C@@H]1CCC(=O)N1,inactive,inactive,,
CC(C)=CCC[C@](C)(O[C@@H]1O[C@H](CO[C@@H]2O[C@H](CO)[C@@H](O)[C@H](O)[C@H]2O)[C@@H](O)[C@H](O)[C@H]1O)C1CC[C@]2(C)[C@@H]1[C@H](O)CC1[C@@]3(C)CC[C@H](O[C@@H]4O[C@H](CO)[C@@H](O)[C@H](O)[C@H]4O[C@@H]4O[C@H](CO)[C@@H](O)[C@H](O)[C@H]4O)C(C)(C)[C@@H]3CC[C@]12C (some centres undefined),,,64.5% [at 9.25 µM],69.6% [at 9.25 µM]
CC(C)=CCc1cc(C(O)C2NC(=O)CNC(=O)C(Cc3c[nH]c4ccccc34)NC(=O)C3CCCN3C(=O)CNC(=O)C(C(C)C)NC(=O)CNC2=O)ccc1O (centres undefined),,,78.4% [at 9.25 µM],92.7% [at 9.25 µM]
C=CC(C)(C)C12Nc3c(ccc4c3OC(C)(C)C=C4)C1(O)CC1C(=O)N3CCCC3C(=O)N12 (centres undefined),inactive,4.47 µM (active),,
C=C1C(=O)OC2C1CCC(=C)C1CC(OC(C)=O)C(=C)C12 (centres undefined),3260 nM (active),2.31 µM (active),,
COC(=O)[C@]1(C)CCC[C@@]2(C)[C@@H]3CC[C@@H]4C[C@@]3(CC[C@@H]21)C[C@H]4C(=O)O,inactive,inactive,,
COc1cc(C(=O)OCC2=CCC3C(C(=O)O)=COC(O[C@@H]4O[C@H](CO)[C@@H](O)[C@H](O)[C@H]4O)C23)ccc1O (some centres undefined),inactive,inactive,,
CC(=O)O[C@@H]1[C@@H](OC(=O)/C=C/c2ccccc2)[C@@H](OC(C)=O)[C@H](O[C@H]2[C@@H]3C=CO[C@@H](O[C@@H]4O[C@H](CO)[C@@H](O)[C@H](O)[C@H]4O)[C@@H]3[C@@]3(CO)O[C@@H]23)O[C@H]1C,inactive,inactive,,
O=C(N/N=C/c1ccccc1O)c1ccncc1,944 nM (active),0.75 µM (active),,
COC(=O)c1c(C)cc(OC(=O)c2c(C)cc(OC)cc2OC)cc1O[C@@H]1O[C@H](CO)[C@@H](O)[C@H](O)[C@H]1O,inactive,inactive,,
Cc1csc2c(N[C@@H](C)CN3CCN(S(=O)(=O)c4ccc(Cl)c(Cl)c4)CC3)ncnc12,259 nM (active),0.231 µM (active),,
CC1(C)CC2C(O)c3cocc3CC(C)(O)C2C1 (centres undefined),inactive,inactive,,
COc1cc(C(=O)OC[C@H]2O[C@@H](OC(C)(C)C(=O)O)[C@H](O)[C@@H](O)[C@@H]2O)cc(OC)c1O,inactive,inactive,,
CCC(C)C1NC(=O)C2CCCN2C(=O)C(C(C)C)NC(=O)c2ccccc2NC(=O)C(Cc2ccc(O)cc2)NC(=O)C(C)NC(=O)C(C(C)O)NC1=O (centres undefined),inactive,inactive,,
CC1=C2CC3C(CCC3(C)O)C(C)(O)CC2OC1=O (centres undefined),inactive,inactive,,
CC#CC(=O)N1CC[C@@H](n2c(=O)n(-c3ccc(Oc4ccccc4)cc3)c3c(N)ncnc32)C1,7420 nM (active),8.33 µM (active),,
COC(=O)C1=COC(O[C@@H]2O[C@H](CO)[C@@H](O)[C@H](O)[C@H]2O)C2C(C)C(=O)CC12 (some centres undefined),inactive,inactive,,

SMILES,Potency [1],Potency [2],viability (% of control) [1],"viability, % of control [2]"
CC(C)(C)c1ccc(NC(=O)N2CCN(c3ncccc3Cl)CC2)cc1,3660 nM (active),4.11 µM (active),,
C/C(=C\C=C\C(C)C1CCC2(C)C3CCC4C(C)(C)C(=O)CCC45CC35CCC12C)C(=O)O (centres undefined),inactive,6.32 µM (active),,
CCCCC[C@H](O)C=C[C@H]1[C@H](O)CC(=O)[C@H]1CC=CCCCC(=O)O,119 nM (active),0.0186 µM (active),,
CC(C)C(C#N)O[C@@H]1O[C@H](CO[C@@H]2O[C@@H](C)[C@H](O)[C@@H](O)[C@H]2O)[C@@H](O)[C@H](O)[C@H]1O (some centres undefined),inactive,inactive,,
NC1CCC(Nc2cc(-c3cccc(NCc4cccc(F)c4)n3)c(Cl)cn2)CC1 (centres undefined),146 nM (active),0.116 µM (active),,
COc1ccc(/C=C/C(=O)O[C@@H]2[C@@H](O[C@@H]3O[C@H](CO)[C@@H](O)[C@H](O)[C@H]3O)[C@@H](O)[C@H](O[C@H]3C4C=CO[C@@H](O[C@@H]5O[C@H](CO)[C@@H](O)[C@H](O)[C@H]5O)C4[C@@]4(CO)O[C@@H]34)O[C@H]2C)cc1 (some centres undefined),,,75.2% [at 9.25 µM],104% [at 9.25 µM]
CC(=O)N1CCN(C(=O)Cc2ccc(Nc3ncc(F)c(Nc4ccc(C(=O)Nc5ccccc5Cl)cc4)n3)cc2)CC1,517 nM (active),0.517 µM (active),,
C=C1CC2C3(C)C=CC(=O)OC(C)(C)C3CC(OC(C)=O)C2(C)C2C(=O)OC(C)C(=O)C12C (centres undefined),inactive,inactive,,
CC(C)CC(=O)O[C@@H]1OC=C(CO[C@@H]2O[C@H](CO[C@@H]3O[C@H](CO)[C@@H](O)[C@H](O)[C@H]3O)[C@@H](O)[C@H](O)[C@H]2O)[C@H]2C[C@H](O)[C@@H](CO)[C@@H]12,inactive,inactive,,
O=C(NCc1cccc(O)c1)c1cc2cc(F)ccc2[nH]1,16400 nM (active),13 µM (active),,
Oc1cccc(Nc2ccnc3cc(-c4cccc(CN5CCOCC5)c4)sc23)c1,291 nM (active),0.461 µM (active),,
Cc1cccc(Nc2cc(Cl)nc(SCC(=O)O)n2)c1C,inactive,inactive,,
O=C(O[C@H]1[C@@H]2C=CO[C@@H](O[C@@H]3O[C@H](CO)[C@@H](O)[C@H](O)[C@H]3O)[C@@H]2[C@@]2(CO)O[C@@H]12)c1ccccc1,inactive,inactive,,
CC(C)=C[C@@H]1[C@H](CO[C@@H]2O[C@H](CO)[C@@H](O)[C@H](O)[C@H]2O)C1(C)C,7180 nM (active),4.53 µM (active),,
CC1(C)CC[C@]2(C(=O)O[C@@H]3O[C@H](CO)[C@@H](O)[C@H](O)[C@H]3O)CC[C@]3(C)C(=CCC4[C@@]5(C)C[C@@H](O)[C@H](O)[C@](C)(C=O)C5CC[C@]43C)[C@@H]2[C@@H]1O (some centres undefined),inactive,inactive,,
CC(=O)O[C@@H]1[C@@H](O)[C@H](O[C@H]2CC[C@]34C[C@]35CC[C@]3(C)[C@@H]([C@@]6(C)CC[C@@H](C(C)(C)O)O6)[C@@H](O)C[C@@]3(C)[C@@H]5C[C@H](O[C@@H]3O[C@H](CO)[C@@H](O)[C@H](O)[C@H]3O)[C@H]4C2(C)C)OC[C@H]1O,inactive,inactive,,
CC(=O)O[C@H]1[C@H](O[C@H]2[C@@H]3C=CO[C@@H](O[C@@H]4O[C@H](CO)[C@@H](O)[C@H](O)[C@H]4O)[C@@H]3[C@@]3(CO)O[C@@H]23)O[C@@H](C)[C@H](OC(=O)/C=C/c2ccccc2)[C@H]1OC(=O)/C=C/c1ccccc1,,,88.5% [at 9.25 µM],83.3% [at 9.25 µM]
COc1cc(C(C)=O)ccc1O[C@@H]1O[C@H](CO[C@@H]2O[C@@H](C)[C@H](O)[C@@H](O)[C@H]2O)[C@@H](O)[C@H](O)[C@H]1O,inactive,inactive,,
CC(C)(O)C1CCC2(C)C3C(O)C4C(C13)C42CO (centres undefined),inactive,inactive,,
CC(C)CC1NC(=O)C(C)NC(=O)C(CC(C)C)OC(=O)CCCNC1=O (centres undefined),inactive,inactive,,
C=C1C(=O)O[C@@H]2[C@H]1CC(=O)[C@H](C)[C@@](O)(C(=O)/C=C/C)[C@H]2OC(=O)C(C)CC (some centres undefined),360 nM (active),0.508 µM (active),,
CC[C@@H](N)CNc1ccnc(-c2cc(-c3cnn(C)c3)ccc2O)n1,920 nM (active),1.64 µM (active),,
COC1=Cc2c(nc3n(c2=O)C(C)C(=O)NC3(O)C(C)C)OC=C1 (centres undefined),inactive,inactive,,
C=C1C2(CCC(=O)OC2(C)C)CC(OC(=O)/C(C)=C/C)C2(C)C13OC14C(=O)OC(C)(C(=O)C12C(=O)OC4C)C3OC(C)=O (centres undefined),inactive,inactive,,
COC(=O)[C@H](Cc1ccc([N+](=O)[O-])cc1)NC(=O)c1cccc2ccccc12,5800 nM (active),4.11 µM (active),,
Cc1cc(C)cc(C(=O)NOCCCCCC(=O)NO)c1,920 nM (active),0.58 µM (active),,
